High-throughput results deposited in PubChem BioAssay by National Center for Advancing Translational Sciences (NCATS).
In the library only some 8% were active in any assay of this set; here they are far more common.
HT1080NT lethal – qHTS for induction of synthetic lethality in tumor cells producing 2HG: qHTS for the HT-1080-NT fibrosarcoma cell line. HT-1080-NT fibrosarcoma viability, CellTiter-Glo ATP luminescence, 48 h. Potency, µM (highest dose often 46.1 µM), for the others: at the top dose activity, negative = less viability, most hits filed as cytotoxic. hit rate 1.6% among 360,000. AID 686970, 2013;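 also: NT is the 2HG producing partner of a matched IDH1 knockdown line; 0% = DMSO-treated cells and -100% = media-only wells without cells; nearly all actives have a fitted effect of over 55% in size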
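750 cells/well, RPMI + 5% FBS; 2 h settle, compound pin-transfer, 48 h at 37 degrees C. CellTiter-Glo 10 min RT, luminescence. Normalized to DMSO and media-only wells.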
KB-3-1 cytotox – qHTS assay for MDR1-selective chemotherapeutics: Primary screen using the parental adenocarcinoma cell KB-3-1 | AID 1347075, 2019 | KB-3-1 viability, CellTiter-Glo ATP luminescence, 72 h | Potency, µM (top dose mostly 46.1 µM), hits mostly cytotoxic | hit rate 1.4% among 400,000; also: % is scaled to controls: 0 for no effect and ±100 for the full control effect; nearly all actives have a fitted effect of over 60% in size
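Cytotoxicity measured as CellTiter-Glo luminescence after 72 h at 37 C. Compound titrations were pinned onto drug-naive KB-3-1 parental adenocarcinoma cells grown in DMEM with 10% FBS, and normalized data fitted to concentration-response curves.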
KB-V1 MDR tox – qHTS assay for MDR1-selective chemotherapeutics: Primary screen using the drug-selected MDR subline cells KB-V1 | KB-V1 MDR cells viability, CellTiter-Glo, 72 h | Potency, µM (doses to about 46.1 µM), usual class: cytotoxic | hit rate 3.4% among 400,000; also: % is scaled to controls: 0 for no effect and ±100 for the full control effect; nearly all actives have a fitted effect of over 60% in size
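Drug-selected KB-V1 cells, grown in DMEM lacking phenol red with 10% FBS, receive compound titrations; after three days at 37 degrees C, surviving cell ATP is quantified by CellTiter-Glo luminescence and responses normalized and curve-fitted.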
SW480 rereplic – A quantitative high throughput screen for small molecules that induce DNA re-replication in SW480 colon adenocarcinoma cells | SW480 DNA re-replication, Hoechst DNA content imaging, 48 h | hit rate 1.8% among 340,000 | Potency, µM (top dose mostly 46.1 µM), for the others: at the top dose re-replication activation, actives largely listed as activators; also: % of control where 0% means no effect; nearly all actives have a fitted effect of over 55% in size
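SW480 cells exposed to compounds for 48 hr at 37 C, 5% CO2, then Hoechst-stained 40 min. Nuclear DNA content imaged by fluorescence scanning (405 nm excitation, 500-530 nm emission); re-replication scored as increased high-intensity nuclei.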
MCF10A rerep – A quantitative high throughput screen for small molecules that induce DNA re-replication in MCF 10a normal breast cells; MCF 10A DNA re-replication, Hoechst nuclear intensity, 48 h; Potency, µM (top dose mostly 46.1 µM), for the others: at the highest dose activity, positive = re-replication, most hits filed as activators; hit rate 2.9% among 350,000; also: % of control where 0% means no effect; nearly all actives have a fitted effect of over 50% in size
HT1080 IDH1KD tx – qHTS for induction of synthetic lethality in tumor cells producing 2HG: qHTS for the HT-1080-IDH1KD cell line; Potency, µM (highest dose often 46.1 µM), for inactives: at the highest dose activity, negative = toxicity, hits mostly cytotoxic; AID 686971, 2013; hit rate 2% among 360,000; HT-1080 IDH1 knockdown viability, ATP luminescence, 48 h;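 also: 0% = DMSO wells and -100% = cell-free medium wells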
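Cytotoxicity counter-line: IDH1KD HT-1080, 48 h, CellTiter-Glo. Curves classed by r2, magnitude and activity.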
* hit, by the source's call; i = inactive; u = inconclusive; x = no result shown; ! = not active in a repeat. Calls follow the shape of the dose curve; as a rule, active = well fitted curve in the direction sought with a large enough effect; inconclusive = small, poorly fitted or top-dose-only effect, or another doubt; inactive = no such curve, though single readings can be large; an effect the other way counts as inactive or inconclusive. Potency is read from the fitted curve at half-maximal effect.

SMILES | HT1080NT lethal | KB-3-1 cytotox | KB-V1 MDR tox | SW480 rereplic | MCF10A rerep | HT1080 IDH1KD tx
O=C1c2ccccc2NC(c2cccc(F)c2)N1Cc1ccccc1 (stereo not drawn) | -17% | i | i | u | 21µM* | -13%
CCOC(=O)[C@]12CCC=C1N(Cc1ccc3c(c1)OCO3)C(=O)[C@H](CC(=O)NCc1ccccc1)C2 | -13% | i | i | x | x | 23µM*
CCCNS(=O)(=O)c1ccc(CCC(=O)Nc2cc(Cl)ccc2Oc2ccccc2)cc1 | -10% | i | 8.2µM* | 5% | 8.2µM* | -19%
CC(C)Sc1nnc2c3ccccc3n(C)c2n1 | 2% | x | x | x | x | 5%
Cc1ccc(-c2csc3n[nH]c(=S)n23)cc1 | -1% | u | 12µM*! | 3% | 1% | 1%
Cc1ccc2[nH]c(-c3cccc(F)c3)cc(=O)c2c1 | 1.6µM* | 0.41µM* | i | 0.82µM* | 1.2µM* | 1.5µM*
CC(C)(C)C(=O)NCCc1csc2nc(-c3ccc(F)cc3)nn12 | x | i | i | x | x | x
Cc1cc(Br)ccc1NC(=O)CN1C(=O)C2C3CC(c4ccccc4)C(C3)C2C1=O (stereo not drawn) | -12% | i | 21µM* | 5% | u | -24%
Cc1csc(NC(=O)CCCC(=O)O)c1-c1nc2ccccc2s1 | 10% | i | i | 15µM* | 11% | 10%
CC1(C)N=C(N)N=C(N)N1c1ccccc1 | 3.7µM* | u | u | 17% | u | 1.6µM*
CCN(CC)C(=O)CSc1nnc2nnc3cc(Cl)ccc3n12 | u | u | u | 18% | 8% | u
CC1(C(=O)NCC2CC2)Cc2c(-c3cccc(C(N)=O)c3)ccnc2O1 (stereo not drawn) | -16% | i | u | x | x | 0%
CC(=O)c1ccc(Nc2nc(-c3sc(C)nc3C)cs2)cc1 | u | u | 12µM* | x | x | 2.9µM*
CCN1C(=O)c2cccc3c(S(=O)(=O)Nc4nc(C)cs4)ccc1c23 | -24% | u | i | -1% | 15µM* | -26%
CCCc1ccc(OCc2ccc(C(=O)N3CCN(c4ccccn4)CC3)o2)c(OC)c1 | u | i | 3.7µM* | 12% | 9.2µM* | u
COc1cc(-c2noc(CCCC(=O)NCc3ccccc3)n2)cc(OC)c1OC | -20% | i | 6.5µM* | -1% | 3% | u
CCc1c(C(=O)Nc2ccncc2)csc1C | -13% | i | 16µM* | -11% | 1% | -28%
Cc1ccc(-c2ccc(CCC(=O)O)n2-c2cccc(C)c2C)cc1 | x | i | u | x | x | x
Cc1cc(C)cc(Nc2nc(-c3ccc(S(=O)(=O)N4CCCC4)cc3)cs2)c1 | u | 4.6µM* | u | 29% | 1% | u
COc1ccc(CNC(=O)CN2C(=O)CCCc3ccccc32)cc1 | x | i | i | x | x | x
O=C(COC(=O)c1ccc(Cl)cc1[N+](=O)[O-])NNC(=O)c1cccs1 | 9% | i | i | -11% | -1% | 12%
COC(=O)c1ccc(COc2ccccc2/C=N/NS(=O)(=O)c2ccc(C)cc2)cc1 | -30% | i | 18µM* | u | 3% | u
Cc1ccc(NC(=O)CN(C)C(=O)c2ccc(NS(=O)(=O)c3cccc([N+](=O)[O-])c3)cc2)cc1 | -8% | i | i | 2% | -7% | -1%
COc1ccc(NS(=O)(=O)c2cc(NC(=O)c3ccc(=O)[nH]c3)ccc2N2CCCC2)cc1 | u | 3.7µM* | i | u | u | 2.1µM*
CCC(=O)NC(Cc1ccccc1)c1ccc2c(c1)OCCCO2 (stereo not drawn) | 11% | i | 13µM* | 99% | 0% | 30%
SMILES | HT1080NT lethal | KB-3-1 cytotox | KB-V1 MDR tox | SW480 rereplic | MCF10A rerep | HT1080 IDH1KD tx
CCOc1cc(/C=C2\C(=O)ON=C2c2ccccc2)ccc1OC | 0% | i | u | u | u | -3%
O=C(NCCC1CCCCN1S(=O)(=O)c1ccc(F)cc1)C(=O)Nc1ccccc1F (stereo not drawn) | 0% | i | i | -256% | -5% | -2%
CNC(=O)c1ccc(-c2sc3nc(N4CCOCC4)c4c(c3c2N)CCCC4)o1 | 2% | u | u | 7.3µM* | u | -13%
CC(C)c1ccc(/C=N/NC(=O)CN(c2cccc(Cl)c2Cl)S(C)(=O)=O)cc1 | 18µM* | u | u | u | u | 21µM*
N#CCCN(C(=O)COC(=O)c1cccc(S(=O)(=O)N2CCCCCC2)c1)c1ccc(F)cc1 | -2% | i | 13µM* | -2% | 0% | 15%
COc1ccc(NC(=O)c2ccc3nc(CCc4ccccc4)oc3c2)cc1 | x | i | i | x | x | x
COc1ccc2[nH]c(=O)c(CN(Cc3cccs3)Cc3nnnn3C(C)(C)C)cc2c1 | -13% | i | u | -1% | 11% | u
Cc1ccc(C2=NC(=O)/C(=C/c3cc(O)c(O)c(Br)c3)S2)cc1 | -11% | i | u | 8.2µM* | u | -17%
Cc1oc(-c2ccc(Cl)cc2)nc1CS(=O)CC(=O)NCc1ccc(Cl)cc1 (stereo not drawn) | x | i | i | x | x | x
O=c1[nH]c2ccccc2n1CCCSCCCn1c(=O)[nH]c2ccccc21 | -23% | 21µM* | 18µM* | 3% | 0% | -16%
Cc1ccc(OCCn2cc(/C=C(\C#N)C(=O)NCC3CCCO3)c3ccccc32)cc1 (stereo not drawn) | -4% | i | 21µM* | x | 18% | -10%
Clc1ccccc1CSc1nncn1NC/C=C/c1ccccc1 | -2% | i | 21µM* | -1% | 10% | -10%
COc1ccc(CNC(=O)c2sc(=O)n(Cc3ccccc3C)c2C)cc1 | -11% | i | u | x | x | -14%
Cc1ccc(S(=O)(=O)NCCCN(C)C)cc1 | 2% | i | i | -6% | 6% | 11%
C=CC[C@@H]1/C=C(\C)C[C@H](C)C[C@H](OC)[C@H]2O[C@@](O)(C(=O)C(=O)N3CCCC[C@H]3C(=O)O[C@H](/C(C)=C/[C@@H]3CC[C@@H](O)[C@H](OC)C3)[C@H](C)[C@@H](O)CC1=O)[C@H](C)C[C@@H]2OC | x | x | x | u | 1% | x
